Experimental findings from PubChem BioAssay AID2501 (Southern Research Specialized Biocontainment Screening …, 2010) are described below.

Each structure is given as a SMILES string. About 1,200 (55%) of roughly 2,200 compounds were called active. The set was probably picked from earlier hits. Some of the results follow. Unmarked numbers belong to inactive results. No cut-off is given here; in the data, nearly all actives have IC50 up to about 92 µM.

The experiment in a line: counter assay for TAg ATPase ADP read-out – biochemical, ADP-Hunter, fluorescence, counter-screen (AID 2501).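 For inhibition: 0% = enzyme with vehicle and 100% = reference inhibitor wells; higher means more inhibition.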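 Note: purified T antigen ATPase.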 The conditions noted are these: series mostly up to 100 µM; inhibition: at the top concentration.
For `O=C(CN1C(=O)/C(=C/c2ccco2)SC1=S)Nc1ccc(O)c(C(=O)O)c1`, the “inhibition” value is -2%.

As to `O=C1NC(=S)SC1=C1CCCC1`, the “inhibition” value was 23.6%.

Turning to `Cc1cccc(N=C2NC(=O)/C(=C/C=C/c3ccco3)S2)c1`, the “inhibition” value is -17.8%.

As for `COC(=O)CCC(=O)OC1(C)C(=O)C2=COC(c3ccc(OC)cc3)=CC2=C(Br)C1=O` (centres undefined), the “inhibition” value is -24%.

Regarding `O=C(Nc1ccc(O)cc1)c1ccc2c(c1)C(=O)N(Cc1ccco1)C2=O`, the IC50 was 8.35 µM (active).

On to `C=C1CC(C(=O)N/N=C/c2ccc(O)cc2)C1`, for which the IC50 is 5.39 µM (active).

Take `COC/C=C/C1=CC2=CC(=O)C(C)(OC(=O)c3ccco3)C(=O)C2=CO1` (centres undefined): the 50% inhibitory concentration (IC50) was 2.83 µM (active).

Take `C=CCOC(=O)C1=C(C)N=c2s/c(=C3\C(=O)N(CC(=O)O)c4ccccc43)c(=O)n2C1c1ccc(OC)cc1` (centres undefined): the “inhibition” value was 16.1%.

On to `O=C1CC(c2ccc(O)c(O)c2)Oc2cc(O)cc(O)c21` (centres undefined), for which the IC50 was 4.23 µM (active).

For `O=C(O)CN1C(=O)/C(=C\c2cc([N+](=O)[O-])ccc2OCc2ccccc2Cl)SC1=S`, the “inhibition” value is -18.7%.

Consider `O=c1c2ccccc2sn1-c1nccs1`, for which the half-inhibitory concentration (IC50) is 14.1 µM (active).

For `COc1ccc(C(=O)Nc2ccc(O)c3ccccc23)cc1`, the IC50 is 13.1 µM (active).

Turning to `O=[N+]([O-])/C=C\c1ccc(N2CCOCC2)cc1`, the “inhibition” value is -8.52%.

On to `CCOc1ccc(C(=O)CSCC(=O)O)cc1`, for which the “inhibition” value was 4.18%.

`COC/C=C/C1=CC2=CC(=O)C(C)(O)C(=O)C2=CO1` (centres undefined): the “inhibition” value is 18.6%.

For the molecule `N#CC(C#N)=C(N)/C(C#N)=C/c1cc(O)c(O)c(O)c1`, the half-inhibitory concentration (IC50) was 13.6 µM (active).

On to `O=C(O)c1ccccc1-c1c2cc(I)c(=O)c(I)c-2oc2c(I)c(O)c(I)cc12`, for which the “inhibition” value is -1.2%.

As for `Cc1ccc(C2C=NN(c3ccccc3)C2=O)cc1` (centres undefined), the IC50 is 12.2 µM (active).

As to `COCCCNC(=S)N/N=C/c1ccc(O)cc1O`, the IC50 is 6.62 µM (active).

For the molecule `N#C/C(=C\c1ccc(O)c([N+](=O)[O-])c1)C(=O)NCc1ccccc1`, the “inhibition” value was 22%.

In the case of `COc1cc(/C=N/n2cnnc2)ccc1OC(=O)c1ccncc1`, the IC50 was 5.68 µM (active).

Take `Cn1cccc1Cc1nnc(SCC(=O)NCC2CCCO2)n1C` (centres undefined): the “inhibition” value was 11.1%.

For the molecule `CC(C)CN(C)C(=O)CCc1nnc(Cc2cccc(C(F)(F)F)c2)o1`, the “inhibition” value is 29.4% [at 50 µM].

`COc1cccc(/C=N/N2CCN(c3ccncc3S(=O)(=O)N3CCCCC3)CC2)c1`: the “inhibition” value is -6.08%.

For the molecule `CCN(CC)P(=O)(C(NC(=O)OC)C(F)(F)C(F)(F)C(F)(F)C(F)F)N(CC)CC` (centres undefined), the “inhibition” value was 0.91%.

Turning to `COc1ccc([C@@H]2[C@@H]3C(=O)N(C(C)(C)C)C(=O)[C@@H]3[C@]3(C)C(=O)N(c4ccc(C)cc4)C(=O)N23)cc1`, the “inhibition” value was -0.13%.

Turning to `CN(C)c1ccc(NC(=O)CN2CCC(C(=O)c3ccc(F)cc3)CC2)cc1`, the IC50 is 3.05 µM (active).

Consider `O=C(O)COc1ccccc1C(Nc1cccnc1)c1cc(Cl)c2cccnc2c1O` (centres undefined), for which the “inhibition” value was 17%.

Take `COc1ccc(N2CCC(CNC(=S)Nc3c(C)cccc3C)C2)cc1` (centres undefined): the half-inhibitory concentration (IC50) is 7.45 µM (active).

Consider `CCOC(=O)c1c(C)n(C)c2ccc(OCC(O)CN(CC)CC)cc12` (centres undefined), for which the “inhibition” value is -25.9%.

In the case of `COc1ccc(/C=N/NC(=O)c2cc(O)c(O)c(O)c2)cc1Cn1cc([N+](=O)[O-])cn1`, the “inhibition” value was -93.8%.

As to `COc1cc(-c2nc3cnccn3c2Nc2ccccc2)ccc1O`, the IC50 was 2.57 µM (active).

Regarding `Oc1ccc(/C=N/n2c(COc3ccccc3)n[nH]c2=S)cc1O`, the concentration for half-maximal inhibition (IC50) was 9.32 µM (active).

Turning to `CCCn1c(SCC(=O)N2CCCC(C)C2)nnc1-c1ccccn1` (centres undefined), the “inhibition” value is -17.7%.

For `COc1cc(/C=N/NC(=O)CSc2ccccn2)ccc1O`, the IC50 is 4.11 µM (active).

As for `O=C(O)/C=C/c1ccc(O)c(O)c1`, the 50% inhibitory concentration (IC50) was 6.76 µM (active).

For the molecule `O=C1/C(=N/n2cnnc2)c2ccccc2N1Cc1ccccc1`, the “inhibition” value was 2.34%.

On to `O=S(=O)(O)c1cccc2cccc(Nc3ccccc3)c12`, for which the IC50 was 19.5 µM (active).

In the case of `Cc1ccc(NC(=O)C(CC(C)C)NC(N)=O)cc1Cl` (centres undefined), the “inhibition” value is -6.45%.

`Cn1c(=O)oc2cc(S(=O)(=O)Nc3ccc(O)cc3)ccc21`: the IC50 was 3.81 µM (active).

Consider `CC(C)N1CN(c2ccccc2)C(=S)N(c2ccccc2)C1`, for which the “inhibition” value was 13.2%.

As for `N=C1/C(=C\c2coc3ccc(O)cc3c2=O)C(=O)N=C2SC=CN12`, the IC50 was 84.9 µM (active).

Turning to `COc1cccc2c(N/N=C/c3ccc(O)c(O)c3)cc(C)nc12`, the IC50 is 10.2 µM (active).

With `COc1ccc(-c2c(C)n([O-])c3c([n+]2=O)CCCCC3)cc1OC`, the “inhibition” value was -3.4%.

For `COc1ccc(NCN2C(=O)C3C4C=CC(C4)C3C2=O)cc1` (centres undefined), the IC50 was 11.4 µM (active).

For the molecule `Cc1nn(C(C)C(=O)O)c2ccccc12` (centres undefined), the “inhibition” value is -38.8%.

On to `COc1ccc(N2CCC(CNC(=O)Nc3cccc(OC)c3)C2)cc1` (centres undefined), for which the IC50 was 3.36 µM (active).

In the case of `COc1cc(/C=N/NC(=O)c2ccccc2)ccc1O`, the IC50 was 5.63 µM (active).

Regarding `O=Nc1c(-c2cccc([N+](=O)[O-])c2)nc2ncccn12`, the “inhibition” value was -14.4%.

For the molecule `O=C(c1ccco1)N1CCN(C(=O)N2CCCC2)CC1`, the “inhibition” value was 14.6%.

For the molecule `Cc1ccc(/C(O)=C2/C(=O)C(=O)OC2c2ccc(Cl)cc2)cc1` (centres undefined), the “inhibition” value was -3.47%.

Regarding `CN(C)CCN(C(=O)c1ccccc1Cl)c1nc2c(Cl)cccc2s1`, the “inhibition” value was 11% [at 50 µM].

As for `CC(C(=O)Nc1ccccc1Cl)N(c1ccccc1)S(C)(=O)=O` (centres undefined), the “inhibition” value is 15.5%.

Take `O=c1oc2cc(O)ccc2c2ccccc12`: the IC50 was 8.47 µM (active).

Take `CC(C)CC1=NN2C(=N)/C(=C\c3coc4ccccc4c3=O)C(=O)N=C2S1`: the inhibition is 16.1% [at 50 µM].

For `COc1ccccc1N1CCN(/N=C/c2ccc(O)c(O)c2)CC1`, the half-inhibitory concentration (IC50) was 5.45 µM (active).

On to `COc1ccc(C2CC(=O)N3CN(c4ccc(C)c(Cl)c4)CSC3=C2C#N)cc1` (centres undefined), for which the “inhibition” value is 24.2%.

For the molecule `O=C(CCN1CCN(c2ccccc2)CC1)N/N=C/c1ccc(O)c(O)c1O`, the “inhibition” value was -207%.

Take `O=C1NC(C(=O)O)=CC(c2ccc([N+](=O)[O-])cc2)N1` (centres undefined): the “inhibition” value was -6.48%.

Take `Nc1cc(CN2C(=O)c3ccccc3C2=O)cc(Cl)c1O`: the 50% inhibitory concentration (IC50) is 4.47 µM (active).

Regarding `O=C(COC(=O)C1CC1)c1c[nH]c2ccccc12`, the “inhibition” value is -3.45%.

Take `CNc1n[nH]c(=S)s1`: the concentration for half-maximal inhibition (IC50) was 92.7 µM (active).

As to `O=C(NCc1ccco1)Nc1cccs1`, the “inhibition” value is 13.2%.

On to `CC(C)N1CC(C(=O)O)CC1=O` (centres undefined), for which the “inhibition” value is -23.5%.

In the case of `O=C(O)/C=C/c1ccc(O)cc1`, the 50% inhibitory concentration (IC50) was 8.81 µM (active).

As to `O=C(O)C1Nc2ccc(OC(F)(F)F)cc2C2C=CCC12` (centres undefined), the “inhibition” value was 23%.

Turning to `CN1CCC/C1=C/C=C1\SC(=S)NC1=O`, the half-maximal inhibitory concentration (IC50) is 7.5 µM (active).

Turning to `CN(C)c1ccc(-c2nc3cnccn3c2Nc2ccc3c(c2)OCCO3)cc1`, the 50% inhibitory concentration (IC50) was 11.3 µM (active).

With `CC(=O)O[C@H]1C[C@@]2(C)[C@@H](C[C@@H](O)[C@H]3[C@@]4(C)CC[C@@H](O)[C@@H](C)C4CC[C@@]32C)/C1=C(\CCC=C(C)C)C(=O)O` (some centres undefined), the “inhibition” value was 28.7%.
